Screens: PubChem BioAssay, National Center for Advancing Translational Sciences (NCATS)
ELG1 DNA repair – inhibitors of ELG1-dependent DNA repair in HEK293T cells; Potency, µM (titrated, usually from 46.1 µM), inactives show at the top dose activity change, negative = inhibition, hits mostly inhibitors; HEK293T ELG1-luciferase reporter, luminescence, 16 h; DNA damage induced by 5-fluorouridine; AID 504467; 330,000 compounds, 2.3% hits; further: nearly all actives have a fitted effect of over 55% in size
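HEK293T cells expressing luciferase-tagged ELG1 (2,000/well) received 5-Fluorouridine plus compound or DMSO for 16 hr at 37 °C. Luciferase was read by ONE-Glo luminescence after 30 min at room temperature.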
RORgamma inh – blocks mouse ROR gamma transcriptional activity; 310,000 compounds, 5.4% hits; AID 2551; Drosophila S2 Gal4-RORgamma UAS-luciferase reporter, 20 h; Potency, µM (series often up to 53.6 µM), inactives show at the top dose activity change, negative = inhibition, usual class: inhibitors; further: nearly all actives have a fitted effect of over 60% in size
Target sequence (P51450 whole entry, looked up, the tested form may be a part): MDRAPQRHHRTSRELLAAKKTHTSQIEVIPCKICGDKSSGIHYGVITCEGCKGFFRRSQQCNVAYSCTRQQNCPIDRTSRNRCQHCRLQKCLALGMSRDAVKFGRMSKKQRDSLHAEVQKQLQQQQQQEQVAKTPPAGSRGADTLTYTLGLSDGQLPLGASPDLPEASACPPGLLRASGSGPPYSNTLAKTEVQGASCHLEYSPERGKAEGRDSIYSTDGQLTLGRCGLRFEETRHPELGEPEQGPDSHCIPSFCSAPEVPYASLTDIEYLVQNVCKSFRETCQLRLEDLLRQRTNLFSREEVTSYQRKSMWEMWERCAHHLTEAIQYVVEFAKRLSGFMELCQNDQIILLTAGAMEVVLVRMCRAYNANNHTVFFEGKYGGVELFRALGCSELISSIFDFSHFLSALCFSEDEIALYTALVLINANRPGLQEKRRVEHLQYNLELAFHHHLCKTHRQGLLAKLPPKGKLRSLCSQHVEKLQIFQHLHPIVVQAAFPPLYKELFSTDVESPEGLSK
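A Gal4/UAS one-hybrid system in insect cells: metallothionein-promoter Gal4–ROR gamma fusion plus Photinus luciferase reporter. Copper sulfate 700 uM final, 20 hr ambient incubation, luminescent detection after 10 min with reagent.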
DT40 TDP1 no CPT – qHTS for Inhibitors of human tyrosyl-DNA phosphodiesterase 1 (TDP1): qHTS in cells in absence of CPT; DT40 Tdp1-/- hTDP1 cells, no CPT, ATP luminescence, 48 h; Potency, µM (titrated, usually from 46.2 µM), without a hit: top-dose activity change, negative = growth inhibition, usual class: inhibitors; 420,000 compounds, 15% hits; AID 686978, 2013; further: nearly all actives have a fitted effect of over 55% in size
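Chicken DT40 Tdp1-/- cells stably complemented with human TDP1 were seeded at 400 cells/well with DMSO in place of 20 nM camptothecin. After compound pinning, cells grew at least 48 hr at 37 °C; viability read by CellTiter-Glo luminescence.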
VP16 counter – counter-screen for ROR gamma inhibitors: Gal4-VP16 reporter. Drosophila S2 Gal4-VP16 UAS-luciferase, luminescence, 20 h. AID 2546. Potency, µM (titrated, usually from 53.6 µM), without a hit: at the highest dose activity, negative = inhibition, actives largely listed as inhibitors. 310,000 compounds, 3.5% hits;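 further: Gal4-VP16 expression switched on by copper sulfate through the metallothionein promoter; nearly all actives have a fitted effect of over 50% in size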
ALOX12 inh – inhibitors of human 12S-lipoxygenase ALOX12 | AID 1671190 | 580,000 compounds, 1.1% hits | Potency, µM (top dose mostly 108 µM), without a hit: at the highest dose activity change, negative = inhibition, most hits filed as inhibitors | P18054 | purified 12hLO, xylenol orange hydroperoxide absorbance
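Hydroperoxide product was detected by ferrous iron/xylenol orange as the 573 to 405 nm absorbance ratio. Arachidonic acid at 40 uM (final) was turned over for 30 min at room temperature by 150 nM human 12hLO, pH 7.0 Hepes buffer, after 15 min compound preincubation.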
DT40 TDP1 CPT – growth inhibition of DT40 Tdp1-/-;hTDP1 cells with camptothecin (screen for TDP1 inhibitors) | Potency, µM (doses to about 46.2 µM), inactives show at the top dose activity change, negative = growth inhibition, usual class: inhibitors | AID 686979 | chicken DT40 Tdp1-/-;hTDP1 cells + 20 nM CPT, ATP luminescence, 48 h | 420,000 compounds, 12% hits; further: nearly all actives have a fitted effect of over 55% in size
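Chicken DT40 Tdp1-/- cells complemented with human TDP1, 400 cells/well, exposed to compounds plus 20 nM camptothecin for at least 48 h at 37 C; viability read as ATP content by CellTiter-Glo luminescence.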
* hit, by the source's call; ? = inconclusive; . = not tested or not shown. This is a sample that favours compounds with a hit; in the whole collection about 15% have one here. The call rests on the fitted dose curve; in most records, active means well fitted curve in the direction sought with a large enough effect; inconclusive means small, poorly fitted or top-dose-only effect, or another doubt; inactive means no such curve, though single readings can be large; an effect the other way counts as inactive or inconclusive. On the % scale 0 is the no-effect control and ±100 the full control effect; potency means the concentration at half of the fitted maximal effect.

SMILES	ELG1 DNA repair	RORgamma inh	DT40 TDP1 no CPT	VP16 counter	ALOX12 inh	DT40 TDP1 CPT
O=C1OC(/C=C/c2ccc(Cl)cc2)=NC/1=C/c1ccco1	0%	4%	-3%	3%	40µM*	-21%
Cc1[nH]c2ccccc2c1C(=O)C(C)OC(=O)c1ccccc1F (stereo not given)	.	.	.	.	-3%	.
COc1cc(Nc2nc(SCC(=O)c3ccc(Br)cc3)nc3ccccc23)cc(OC)c1	.	.	2.9µM*	.	0%	5.2µM*
CN(Cc1ccc(Br)cc1)CC(O)COc1cccc(Br)c1 (stereo not given)	-7%	?	?	?	0.89µM*	?
C=C1C(=O)O[C@@H]2[C@H]3O[C@]3(C)CC/C=C(\C)CC[C@@H]12	.	.	5.2µM*	.	3%	4.6µM*
CN1CCN(c2ccc(NC(=S)NC(=O)c3cccc4c(Br)cccc34)cc2)CC1	-13%	?	18µM*	-13%	2%	21µM*
Cc1cc(C)cc(Nc2cc(C(=O)NCCCOC(C)C)c3ccccc3n2)c1	.	.	.	.	15%	.
Cc1c(Cc2ccccc2)sc(NC(=O)C(C)(C)C)c1C(N)=O	-7%	?	29µM*	-12%	-35%	16µM*
COc1cc(CNc2nc(C)c(-c3ccn(C4Cc5ccccc5C4)n3)s2)cc2c1OCO2	.	.	?	.	1%	?
COc1cc(Cl)ccc1OC1(C)CCN(Cc2ccc3ccccc3c2)C1 (stereo not given)	.	.	23µM*	.	39%	?
CCOc1cc(C2C3=C(CCCC3=O)Nc3nc(C(=O)OC)nn32)ccc1OC (stereo not given)	-10%	-12%	5%	0%	?	-1%
Cc1cc(Br)cc2c(C(=O)NCC3CCCO3)cc(-c3ccccc3)nc12 (stereo not given)	?	?	?	-2%	26%	?
COc1ccc(C(=O)N2CCC(N3CC4CC(C3)[C@H]3CCCC(=O)N3C4)CC2)cc1F (stereo not given in full)	.	.	.	.	6%	.
Cc1cccc(COCC(Cc2ccccc2)N2CCN(C(=O)c3cccc(Cl)c3)CCC2=O)c1 (stereo not given)	?	17%	18µM*	5%	?	26µM*
O=C(NNc1ccccc1)Nc1ccccc1F	4%	14%	7.3µM*	3%	?	?
O=C1c2ccccc2NC(c2cnc3ccccc3n2)N1c1ccccc1 (stereo not given)	.	.	.	.	-14%	.
CC(C)=CCN1CCNC(=O)C1CC(=O)NC(C)(C)c1cccc2ccccc12 (stereo not given)	.	.	.	.	21%	.
COc1ccc(CSC(=N)N)cc1[N+](=O)[O-]	?	?	23µM*	-6%	211%	23µM*
O=C(c1cccs1)N1CCCC(CN2CCCC2)CC1 (stereo not given)	.	.	.	.	106%	.
CCOc1cc(NS(=O)(=O)c2ccc(OC)cc2)c(OCC)cc1NC(=O)c1ccco1	?	-12%	23µM*	17%	?	21µM*
COc1ccc(N2CCN(S(=O)(=O)c3ccc4c(c3)C(C(C)C)C(=O)N4)CC2)cc1 (stereo not given)	.	.	8.2µM*	.	?	18µM*
NC(=O)NC(=O)COC(=O)/C=C/c1cccc(Br)c1	-5%	6%	-7%	4%	-3%	0%
COc1cccc(NC(=O)c2ccc(-c3nnc4ccc(NC(=O)C5CCC5)cn34)cc2)c1	.	.	.	.	8%	.
OC(COc1ccccc1)CSc1ncn[nH]1 (stereo not given)	11%	11%	-7%	-18%	-8%	-7%
CCN(CC)S(=O)(=O)c1ccc(NC(=O)CSc2nc3ccccc3n2CC)cc1	.	.	.	.	-1%	.
